# HEK cytotox – cytotoxic compounds in HEK 293 cells | HEK 293 viability, ATP luminescence (CellTiter-Glo), 48-72 h | Potency, µM (highest dose often 115 µM), for the others: top-dose activity change, negative = cytotoxicity, most hits filed as inhibitors | 94,000 compounds, 6.6% hits | AID 1345083; note: nearly all actives have a fitted effect of over 60% in size
#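 CellTiter-Glo luminescence (cellular ATP) was read after 48 or 72 hr of compound exposure at 37 degree Celsius. Cells were HEK 293 plated at 250 cells/well.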
# FLuc inh – inhibitors of firefly (Photinus pyralis) luciferase. AID 1347043. purified P. pyralis luciferase, luminescence, biochemical. P08659. 76,000 compounds, 2.5% hits. Potency, µM (doses to about 115 µM), most hits filed as inhibitors; note: nearly all actives have a fitted effect of over 65% in size
#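 Biochemical qHTS: compound (6-point titration) added to 10uM D-luciferin plus 10uM ATP in Tris acetate pH 7.5 buffer with Mg, Tween-20 and BSA, then purified enzyme at 10nM; light output imaged.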
# hNpr1 antagonist – antagonists of human natriuretic peptide receptor Npr1. HEK293 hNpr1 GloSensor cGMP, ANP-stimulated luminescence. AID 1347048. Potency, µM (doses to about 46.3 µM), inactives show at the highest dose activity change, negative = inhibition, usual class: inhibitors. 76,000 compounds, 1.6% hits. P16066; calls by dose curve; note: nearly all actives have a fitted effect of over 60% in size
# Target sequence (P16066 whole entry, looked up): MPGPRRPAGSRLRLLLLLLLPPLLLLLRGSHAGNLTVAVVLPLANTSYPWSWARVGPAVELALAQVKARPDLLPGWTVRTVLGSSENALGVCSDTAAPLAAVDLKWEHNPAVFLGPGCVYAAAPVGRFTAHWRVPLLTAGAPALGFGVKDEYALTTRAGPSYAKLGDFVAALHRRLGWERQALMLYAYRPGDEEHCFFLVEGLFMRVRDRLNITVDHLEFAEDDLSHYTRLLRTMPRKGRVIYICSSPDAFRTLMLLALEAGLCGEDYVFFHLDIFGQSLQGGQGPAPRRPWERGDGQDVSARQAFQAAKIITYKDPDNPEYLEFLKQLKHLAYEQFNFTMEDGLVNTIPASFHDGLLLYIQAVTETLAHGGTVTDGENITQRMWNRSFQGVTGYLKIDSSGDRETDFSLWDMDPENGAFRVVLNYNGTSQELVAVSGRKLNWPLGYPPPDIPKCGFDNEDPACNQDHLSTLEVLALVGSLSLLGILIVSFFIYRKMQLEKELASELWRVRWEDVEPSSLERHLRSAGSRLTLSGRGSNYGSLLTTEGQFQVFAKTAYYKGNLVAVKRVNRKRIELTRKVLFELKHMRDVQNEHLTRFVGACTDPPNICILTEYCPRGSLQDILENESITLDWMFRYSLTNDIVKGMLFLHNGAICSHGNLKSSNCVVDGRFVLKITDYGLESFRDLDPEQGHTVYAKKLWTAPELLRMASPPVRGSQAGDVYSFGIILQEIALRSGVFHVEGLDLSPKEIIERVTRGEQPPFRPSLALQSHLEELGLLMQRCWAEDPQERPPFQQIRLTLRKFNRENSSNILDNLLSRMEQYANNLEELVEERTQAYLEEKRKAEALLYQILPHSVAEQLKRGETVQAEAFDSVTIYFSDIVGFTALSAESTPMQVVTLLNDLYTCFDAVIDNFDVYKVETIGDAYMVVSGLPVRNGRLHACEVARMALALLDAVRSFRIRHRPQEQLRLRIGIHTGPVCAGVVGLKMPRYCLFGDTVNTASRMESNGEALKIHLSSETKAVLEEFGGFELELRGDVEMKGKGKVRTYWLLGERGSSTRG
#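 Compound pre-incubated 30 min at room temperature on GloSensor-loaded HEK293 cells stably carrying hNpr1 and the pGS-40F cGMP biosensor. Stimulation uses hNppA at 0.1 nM final; luminescence is taken at baseline and 20 min post-agonist.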
# NIH3T3 tox – cytotoxic compounds in NIH 3T3 cells; NIH 3T3 viability, CellTiter-Glo ATP luminescence, 48-72 h; Potency, µM (top dose mostly 96.7 µM), for inactives: top-dose activity change, negative = cytotoxicity, most hits filed as inhibitors; 94,000 compounds, 4.3% hits; AID 1345082; note: nearly all actives have a fitted effect of over 55% in size
#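 NIH 3T3 cells at 400 cells/well received 23 nL of compound by pintool and were incubated 48 or 72 h at 37 °C. Viability was read as ATP-coupled CellTiter-Glo luminescence.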
# Starred values were filed as active, the others as inactive; i = inactive; ? = inconclusive; . = no result shown; [ ] = remark or other dose. Rows were chosen to be rich in hits. Some 11% of all compounds tested hit in one or more screens of this group. Unless noted, calls come from the whole dose curve; as a rule, active = well fitted curve in the direction sought with a large enough effect; inconclusive = small, poorly fitted or top-dose-only effect, or another doubt; inactive = no such curve, though single readings can be large; an effect the other way counts as inactive or inconclusive. % is set by controls: 0 for no effect and ±100 for the full control effect; potency is the fitted concentration of half-maximal effect.
SMILES,HEK cytotox,FLuc inh,hNpr1 antagonist,NIH3T3 tox
CCOC(=O)[C@H]1CN(C(=O)Nc2ccc3c(c2)OCO3)[C@]2(C)C(=O)N(CC3CC3)c3ccccc3[C@H]12,35µM*,.,.,?
CCC(CC)c1cc([C@H]2CN3CC[C@H]2C[C@@H]3CNC(=O)c2ccc(N(C)C)cc2)nc(-c2ccncc2)n1,20µM*,i,-22%,?
CCC(CC)c1cc([C@H]2CN3CC[C@H]2C[C@@H]3CO)nc(-c2ccncc2)n1,112µM*,i,-28%[70.6 µM],112µM*
O=C(O)COCC(=O)N1C[C@@H]2C[C@H](C1)c1ccc(-c3cc4ccccc4s3)c(=O)n1C2,-8%,?,3%,-9%
COc1cc2c(cc1OC1CCCC1)NC(=O)C21CCN(Cc2ccccc2)CC1,?,i,-14%[70.6 µM],89µM*
COc1cc2c(cc1OC1CCCC1)NC(=O)C21CCN(C(=O)Cc2ccccc2)CC1,79µM*,i,?,89µM*
CCC(CC)c1cc([C@H]2CN3CC[C@H]2C[C@@H]3CNC2CCN(C(C)=O)CC2)nc(-c2ccncc2)n1,79µM*,i,-8%,?
O=c1ccc(-c2cccs2)c2n1C[C@H]1C[C@@H]2CN(S(=O)(=O)c2cccs2)C1,-13%[172 µM],i,-9%[70.6 µM],-26%[174 µM]
COc1cc2c(cc1Oc1ccccc1)NC(=O)C21CCN(Cc2cccnc2)CC1,89µM*,i,-22%[70.6 µM],?
O=C(c1ccccc1)N1C[C@@H]2C[C@H](C1)c1ccc(NS(=O)(=O)c3cccs3)c(=O)n1C2,i,i,3%,4%
O=C(Cc1cccc(F)c1)N1CCN2CCS(=O)(=O)N(C3CC3)C(=O)C2C1 (stereo not given),-1%,i,-8%,-7%
CC(C)(C)c1ccc(-c2cn(C[C@H]3CC4CCN3C[C@@H]4C(=O)Nc3ccccc3)nn2)cc1 (stereo not given in full),28µM*,?,1%,28µM*
O=C(C1CCOCC1)N1CCC2(CC1)NCc1ccccc1-n1ccnc12,-6%,i,5%,?
CCOC(=O)[C@H]1CN(C(=O)CCc2ccccc2)[C@]2(C)C(=O)N(CCOC(C)=O)c3ccccc3[C@H]12,89µM*,.,.,-29%
COc1cc2c(cc1Oc1cccc(N(C)C)c1)NC(=O)C21CCN(c2ncccn2)CC1,?,i,?,?
CCC(CC)c1cc([C@H]2CN3CC[C@H]2C[C@@H]3CNC(=O)c2ccco2)nc(-c2ccncc2)n1,-4%,i,-2%,-10%
COc1cc2c(cc1Oc1cccc(N(C)C)c1)NC(=O)C21CCN(Cc2nccn2C)CC1,?,i,-23%,-18%
CCC(CC)c1cc([C@H]2CN3CC[C@H]2C[C@@H]3CNC(=O)Nc2cccc(C#N)c2)nc(-c2ccncc2)n1,?,i,-16%,79µM*
CCOC(=O)[C@H]1CN(C(=O)c2ccc3c(c2)OCO3)[C@]2(C)C(=O)N(CCOC)c3ccccc3[C@H]12,-24%[57.5 µM],.,.,?
COc1cc2c(cc1Oc1cccc(N(C)C)c1)NC(=O)C21CCN(CC2CC2)CC1,?,i,?,79µM*
O=c1c(-c2cccs2)ccc2n1C[C@H]1C[C@@H]2CN(Cc2cc3ccccc3o2)C1,89µM*,i,-20%[70.6 µM],?
COc1ccccc1-c1cc([C@H]2CN3CC[C@H]2C[C@@H]3COC(=O)Nc2ccc(C(C)C)cc2)nc(C)n1,5µM*,18µM*,-26%,?
CCOC(=O)[C@H]1CN(C(=O)OCC)[C@]2(C)C(=O)Nc3ccccc3[C@H]12,-22%,.,.,?
CCC(CC)c1cc([C@H]2CN3CC[C@H]2C[C@@H]3CNC(=O)c2ccc(C)cc2)nc(-c2ccncc2)n1,45µM*,i,-12%,?
COc1cc2c(cc1Oc1ccccc1)NC(=O)C21CCN(C(=O)C(C)C)CC1,?,i,7%[70.6 µM],-18%[138 µM]
SMILES,HEK cytotox,FLuc inh,hNpr1 antagonist,NIH3T3 tox
CC1CCN(C[C@H]2CN3CC[C@H]2C[C@@H]3CNC(=O)Nc2cccc(C#N)c2)CC1,-1%[172 µM],i,2%[70.6 µM],?
CCOC(=O)[C@H]1CN(C(=O)NC2CCCC2)[C@]2(C)C(=O)N(C)c3ccccc3[C@H]12,?,.,.,-27%[46.1 µM]
COc1c(C)cnc(CN2CCC3(C2)C(=O)N(C)C(=O)N3C)c1C (stereo not given),-14%,.,.,-22%
COc1cc2c(cc1Oc1ccccc1)NC(=O)C21CCN(Cc2nccn2C)CC1,100µM*,i,1%[70.6 µM],?
C=C[C@H]1CN2CC[C@H]1C[C@@H]2CNC(=O)c1ccc(N(C)C)cc1,?,i,6%[70.6 µM],-21%[174 µM]
O=C1Nc2ccccc2C12CCN(Cc1cccnc1)C2 (stereo not given),-17%[172 µM],i,0%[70.6 µM],-19%[138 µM]
CCC(CC)c1cc([C@H]2CN3CC[C@H]2C[C@@H]3COC(=O)Nc2ccccc2)nc(-c2ccncc2)n1,-14%,i,-2%,-18%
COc1cc2c(cc1Oc1ccccc1)NC(=O)C21CCN(CC2CC2)CC1,?,i,-2%[70.6 µM],45µM*
O=C(N1CCCC1)N1C2CCC1CN(Cc1cccnc1)C2,-27%,.,.,-22%
O=C(Cc1ccc(F)cc1Cl)N1C[C@H]2CC[C@@H]1CN(Cc1cccnc1)C2,35µM*,i,?,-29%
CCOC(=O)[C@H]1CN(C(=O)OCC(C)(C)C)[C@]2(C)C(=O)N(CCO)c3ccccc3[C@H]12,?,.,.,-5%[46.1 µM]
Cc1ccccc1-c1ccc2n(c1=O)C[C@H]1C[C@@H]2CN(C(=O)CCC(=O)O)C1,-9%[172 µM],i,3%[70.6 µM],1%[174 µM]
O=C(c1ccccc1)N1C[C@@H]2C[C@H](C1)c1c(-c3cccnc3)ccc(=O)n1C2,-27%[172 µM],i,-4%[70.6 µM],-26%[174 µM]
Cc1nc(-c2cccs2)cc([C@H]2CN3CC[C@H]2C[C@@H]3COC(=O)Nc2ccc(C(C)C)cc2)n1,5.6µM*,?,?,8.9µM*
CCOC(=O)[C@H]1CN(C(=O)/C=C/c2ccccc2)[C@]2(C)C(=O)N(CC3CC3)c3ccccc3[C@H]12,28µM*,.,.,?
COc1ccc2c(C)c(C(=O)N3CCC(C#N)(c4ccccc4)CC3)oc2c1,?,i,-18%,?
Cc1ccccc1-c1ccc2n(c1=O)C[C@H]1C[C@@H]2CN(Cc2cccs2)C1,71µM*,i,?,?
O=[S+]1([O-])NCC2(CCN(Cc3ccoc3)C2)Oc2ncccc21 (stereo not given),i,.,.,i

# Screens (PubChem BioAssay)
